This is part of a sample that, as a whole, favours compounds with a hit. Of some 83,000 tested, about 20% had one in any assay.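 96-well plates, one dose, 48 hours. Percent growth reported; active if below 10.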 Values without a mark were called inactive. Active and inactive are the calls of the source.
Each compound was assayed on OVCAR-4 ovarian (assay: NCI-60 one-dose screen, 48 h (100 = growth as untreated, 0 = no growth, -100 = all killed)). Conditions: 10 µM.

SMILES	growth
Nc1nc(SCc2cccc([N+](=O)[O-])c2)c2[nH]cnc2n1	99.3%
N/C(=N\c1nc2ccccc2[nH]1)NC(=O)Cc1cccc2ccccc12	70.6%
O=C1NC(=O)c2cc([N+](=O)[O-])cc3cccc1c23	95.7%
COc1ccc(C2CC(c3cc(OC)c(OC)c(OC)c3)=NN2C(C)=O)cc1OCC(=O)Nc1nc2ccc(C(F)(F)F)cc2s1 (configuration not stated)	69.5%
O=C(N/N=C/c1ccc([N+](=O)[O-])cc1)c1ccc(Br)o1	99.8%
O=C(NCc1ccccc1)C(Cl)Cl	102%
COc1cc2c(c(OC)c1OC)-c1ccc(NNC(N)=S)c(=O)cc1[C@@H](NC(C)=O)CC2	23.1%
CC(C)OC(=O)Nc1cc(F)c(F)cc1F	103%
Nc1cc(C(=O)O)[nH]c(=S)n1	105%
COc1ccc(OC)c(NC=O)c1	103%
ClC1=C(Cl)C(Cl)=C(Cl)C1=Cc1ccccc1	-20.3% (active)
O=C(O)c1cc([N+](=O)[O-])ccc1Br	99.2%
COC(=O)c1cc2c(=O)[nH]cc3c2c(n1)CCC3	103%
CCN=C1C=CC(=C(c2ccc(N(CC)CC)cc2)c2ccc(N(CC)CC)cc2)c2ccccc21	-18.4% (active)
O=c1[nH]c(CN2CCN(c3cccc(Cl)c3)CC2)nc2cc(Cl)ccc12	104%
c1ccc2c(c1)CN(CCCN1CCOCC1)C2	102%
Nc1cc(NN=C(c2ccc(O)cc2)c2ccc(O)cc2)c([N+](=O)[O-])cc1[N+](=O)[O-]	76.1%
